These results are taken from article PMC4336329 (PLoS ONE, 2015).

In all, about 310,000 compounds went through this assay and about 14,000 (4.5%) showed an effect of 50% or more. Effects have a minus sign here. Shown is part of a subset that was picked to be rich in strong results.
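Note: peak tail current of the secondary pulse compared with the same well before compound.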

The assay deals with human ether-à-go-go-related gene (hERG) potassium channel (human, UniProt Q12809). Briefly: primary screen, population patch clamp on CHO cells stably expressing hERG; higher = less effect of the substance.
Chain of human ether-à-go-go-related gene (hERG) potassium channel (Q12809 whole entry, looked up): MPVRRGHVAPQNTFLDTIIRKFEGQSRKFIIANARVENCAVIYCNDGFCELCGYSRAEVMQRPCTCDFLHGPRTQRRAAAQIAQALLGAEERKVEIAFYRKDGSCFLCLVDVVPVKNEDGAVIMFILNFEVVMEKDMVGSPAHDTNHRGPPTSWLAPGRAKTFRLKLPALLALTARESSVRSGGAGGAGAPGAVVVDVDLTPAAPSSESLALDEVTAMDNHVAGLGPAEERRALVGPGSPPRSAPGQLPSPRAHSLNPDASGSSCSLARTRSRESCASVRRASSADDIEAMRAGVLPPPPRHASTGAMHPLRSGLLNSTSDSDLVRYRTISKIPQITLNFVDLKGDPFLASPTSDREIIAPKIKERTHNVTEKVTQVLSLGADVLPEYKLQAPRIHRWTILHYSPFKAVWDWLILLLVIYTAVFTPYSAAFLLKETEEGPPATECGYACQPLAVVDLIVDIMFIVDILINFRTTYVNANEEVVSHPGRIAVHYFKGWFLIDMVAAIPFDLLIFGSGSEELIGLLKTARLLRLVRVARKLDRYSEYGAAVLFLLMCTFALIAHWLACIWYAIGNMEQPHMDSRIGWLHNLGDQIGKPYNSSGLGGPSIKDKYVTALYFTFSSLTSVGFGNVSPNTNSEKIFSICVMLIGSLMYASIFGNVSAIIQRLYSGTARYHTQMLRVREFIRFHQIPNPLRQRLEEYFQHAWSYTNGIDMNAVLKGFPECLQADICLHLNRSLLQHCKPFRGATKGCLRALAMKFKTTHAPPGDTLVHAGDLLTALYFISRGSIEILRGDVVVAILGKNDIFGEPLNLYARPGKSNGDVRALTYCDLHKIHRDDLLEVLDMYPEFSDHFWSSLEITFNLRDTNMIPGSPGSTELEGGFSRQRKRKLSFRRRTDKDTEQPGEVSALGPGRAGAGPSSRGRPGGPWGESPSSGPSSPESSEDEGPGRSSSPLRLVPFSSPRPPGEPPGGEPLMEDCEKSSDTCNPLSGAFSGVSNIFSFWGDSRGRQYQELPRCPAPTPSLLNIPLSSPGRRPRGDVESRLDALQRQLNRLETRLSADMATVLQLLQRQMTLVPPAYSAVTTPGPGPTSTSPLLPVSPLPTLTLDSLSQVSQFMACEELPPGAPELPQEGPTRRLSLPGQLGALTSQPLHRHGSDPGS
As for `CN(C)CCCNc1ncnc2sc(-c3ccccc3)cc12.O=C(O)C(=O)O`, the “hERG current change (%, negative = inhibition) at 10uM” value is given as -60.2%.
The result for `CCc1ccc2[nH]c(=O)c(CN(CCN3CCOCC3)C(=O)Nc3ccccc3F)cc2c1` reads -23.1%; that for `CC1(C)Cc2c(sc(NC(=O)c3ccc(S(=O)(=O)N4CCCCCC4)cc3)c2C#N)C(C)(C)N1`, -65.8%; that for `CC(=O)Nc1sc(C)c(C)c1C(=O)OCC(=O)Nc1ccccc1`, 5.91%.
The result for `COC(=O)c1ccc2c(=O)n(CCN3CCOCC3)c(SCC(=O)Nc3ccc(C)cc3)nc2c1` reads -69.5%; that for `COc1ccc(CCN=C(N)NS(=O)(=O)c2ccccc2)cc1OC`, 19.5%.
As for `COc1cccc(CN2CCN(Cc3cccc4nonc34)CC2CCO)c1` (stereo not drawn), the figure is -66.3%.
For the molecule `Cc1nc2c(o1)CCc1ccccc1C2N1CCN(C)CC1.O=C([O-])/C=C\C(=O)[O-]` (stereo not drawn), the “hERG current change (%, negative = inhibition) at 10uM” value amounted to 12.4%.
On to `C[n+]1ccccc1COc1ccc(C(C)(C)C)cc1.Cc1ccc(S(=O)(=O)[O-])cc1`, for which the “hERG current change (%, negative = inhibition) at 10uM” value was determined as 2.84%.
As for `CNC(=S)N1CCc2cc(OC)c(OC)cc2C1COc1ccc(F)cc1` (stereo not drawn), the “hERG current change (%, negative = inhibition) at 10uM” value was determined as -22.6%.
The result for `O=C(Nc1cc(Cl)ccc1-n1cncn1)c1ccc([N+](=O)[O-])s1` reads -27.9%; that for `CNc1nnc(-c2ccc(N(C)C)cc2)s1`, 8.65%.
The result for `CCCc1nnc(SCC(=O)O)n1/N=C/c1ccc2c(c1)OCO2` reads -7.5%; that for `Cc1cccc(NC(=O)COc2coc(CN3CCc4ccccc4C3)cc2=O)c1`, -8.19%.
On to `Nc1ncnc2c1ncn2C1OC(CO)C(O)C1O` (stereo not drawn), for which the “hERG current change (%, negative = inhibition) at 10uM” value is given as 35.7%.
As for `COc1ccccc1-n1cnnc1SC(C)C(=O)Nc1cccc([N+](=O)[O-])c1` (stereo not drawn), the figure is -8.19%; as for `COCCN=C1N[C@@H](c2cccc(C(F)(F)F)c2)C(C(=O)OC)=C(C)N1Cc1ccccc1`, -11.9%.
The result for `CN(C)CCCNc1c2c(nc3ccccc13)CCC2.Cl` reads -3.18%.
With `CCCCC1CC1C(=O)Nc1ncc2c(n1)CC(C)(C)CC2=O` (stereo not drawn), the “hERG current change (%, negative = inhibition) at 10uM” value is on record as -57.5%.
The result for `COc1cccc(N2CC(C(=O)N3CCC4(CC3)CC(=O)c3ccccc3O4)CC2=O)c1` (stereo not drawn) reads -53.5%; that for `O=C(O)Cn1nnc2ccccc21`, -3.4%; that for `COc1ccccc1N1CCN(C2CCN(C(=O)c3cccc(F)c3)CC2)CC1.O=C(O)C(=O)O`, -33.1%.
With `CCOc1ccc(CNC(=O)CCC(=O)N2Cc3cccc(OC)c3Oc3ncccc32)cc1`, the “hERG current change (%, negative = inhibition) at 10uM” value is -44.3%.
The result for `Cc1ccc(S(=O)(=O)N(C)CCCC(=O)Nc2ccncc2)cc1` reads -63%; that for `CCn1c(=O)cc(SCC(=O)N2CCCCC2)c2ccccc21`, -7.44%; that for `CCOC(=O)c1[nH]cnc1C(=O)Nc1ccccc1OC`, -2.79%.
The result for `N#C/C(=C\c1c(N2CCC(C(N)=O)CC2)nc2ccccn2c1=O)S(=O)(=O)c1ccc(Cl)cc1` reads -70.9%.
As for `Cc1cccc(NC(=O)CC2NCCNC2=O)c1` (stereo not drawn), the figure is 8.94%; as for `NC(=O)c1nn(-c2ccccc2)nc1NC(=O)CSc1nnnn1-c1ccc(Cl)cc1`, -53.7%; as for `COc1ccc(S(=O)(=O)N(Cc2ccccc2)c2ccccc2C(=O)O)cc1`, 31.8%.
Regarding `Cc1ccc(-c2nc3ccccc3o2)cc1NC(=O)Cc1cccs1`, the “hERG current change (%, negative = inhibition) at 10uM” value stood at 18.7%.
As to `CN1CCN(C(=O)c2cc3ccccc3[nH]2)CC1`, the “hERG current change (%, negative = inhibition) at 10uM” value is -3.26%.
With `COC(=O)c1ccc(CN(c2ccccn2)S(=O)(=O)c2ccccc2)cc1`, the “hERG current change (%, negative = inhibition) at 10uM” value stood at 14.1%.
On to `CCc1cc2c(CN3CCN(CCO)CC3)cc(=O)oc2cc1O`, for which the “hERG current change (%, negative = inhibition) at 10uM” value was 15.6%.
As for `COc1ccc(S(=O)(=O)NCCc2cc3ccc(C)c(C)c3[nH]c2=O)cc1`, the figure is 17.2%.
The result for `CCN(CC)P(=O)(Nc1ccc([N+](=O)[O-])cc1)c1c(C)nn(CCC#N)c1NC(=O)c1ccc(Cl)cc1Cl` (stereo not drawn) reads 3.17%; that for `COC(C(=O)N/N=C(\C)CC(=O)Nc1ccc(Cl)cc1C)c1ccccc1` (stereo not drawn), -10.5%.
As for `CCN(CC)C(=O)CSc1nc(N)c(C#N)c(-c2cccs2)c1C#N`, the “hERG current change (%, negative = inhibition) at 10uM” value worked out at 15.5%.
For `C=C(C)c1cccc(C(C)(C)NC(=O)NC2CCN(Cc3ccccc3)CC2)c1.Cl`, the “hERG current change (%, negative = inhibition) at 10uM” value was -55.5%.
As for `COCCOc1ccc(C(F)(F)F)cc1NC(=O)c1ccc(C)cc1`, the figure is -0.151%; as for `Cc1cc(C)cc(NC(=S)N2CCN(c3ccccn3)CC2)c1`, -1.07%.
For the molecule `CCOc1ccc(C(=O)Nc2cc(S(=O)(=O)Nc3ccccc3Cl)ccc2N2CCOCC2)cc1`, the “hERG current change (%, negative = inhibition) at 10uM” value is reported as 6.95%.
